Compound activity as filed in PubChem BioAssay.
Many of the other results were omitted from the sample, so hits are more common in it than they were.
TbPYK inhibitor = qHTS of Trypanosoma Brucei Inhibitors; Potency, µM (doses to about 76.8 µM), usual class: inhibitors; TbPYK enzyme, Kinase-Glo Plus ATP luminescence, 45 min; 410,000 tested, 0.12% active; AID 624173, 2012; also: nearly all actives have a fitted effect of over 50% in size
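Luminescence from Kinase-Glo Plus, added after a 45-minute room-temperature reaction, served as the end-point read-out. The enzyme and substrate were preincubated with compound before ADP (130 uM final) initiated turnover. Concentration-effect curves came from normalized qHTS data.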
Shiga toxin inh = A qHTS for Small Molecule Inhibitors of Shiga Toxin; 290,000 tested, 9.2% active; Vero cells, Shiga toxin protein synthesis inhibition reporter; AID 2315, 2010; inhibition, % at 38.7 µM; in the data active = inhibition mostly above about 28%, no sharp cut-off; inactive = mostly below about 43%
RE007 growth inh = qHTS Assay for Inhibitors of the HIV-1 protein Vpr. AID 651644, 2012. S. pombe RE007 Vpr strain, BacTiter-Glo ATP luminescence, 24 h. Potency, µM (top dose mostly 92.2 µM), most hits filed as inhibitors. 360,000 tested, 0.21% active; active = well fitted falling curve with a large enough effect; inconclusive = small, poorly fitted or top-dose-only effect; inactive = no such curve, though single readings can be large or run the other way; also: nearly all actives have a fitted effect of over 50% in size
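Fission yeast strain RE007, carrying one chromosomally integrated HIV-1 vpr copy, was seeded at OD 0.01 in PMG+AL medium with 23 nL pinned compound. After 24 h at 30 °C and 99% humidity, viability was read by BacTiter-Glo luminescence.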
Giardia FBPA inh = qHTS Assay for Inhibitors of Fructose-1,6-bisphosphate Aldolase from Giardia Lamblia; purified Giardia FBPA; Potency, µM (titrated, usually from 59.6 µM), actives largely listed as inhibitors; 290,000 tested, 0.71% active; also: nearly all actives have a fitted effect of over 55% in size
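Giardia FBPA (40 nM reagent) was preincubated 10 min at RT with compound (up to 57.5 uM final), then substrate plus GAPDH/TPI/NAD/arsenate coupling system with diaphorase/resazurin was added; resorufin fluorescence (525/598 nm) was read after 20 min.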
Cycloheximide cs = Cycloheximide Counterscreen for Small Molecule Inhibitors of Shiga Toxin. cell reporter, cycloheximide protein synthesis inhibition counterscreen. max response, %. 300,000 tested, 12% active; in the data active = max response mostly above about 13%, no sharp cut-off; inactive = mostly below about 14%; also: read at 38.3 µM for the half of the compounds with a filed dose
LmPK inh = qHTS Assay for Inhibitors of Leishmania Mexicana Pyruvate Kinase (LmPK) | Q27686 | purified LmPK, Kinase-Glo ATP luminescence, 1 h | Potency, µM (titrated, usually from 57.5 µM), most hits filed as inhibitors | 290,000 tested, 0.37% active | AID 1721, 2009
Target sequence (Q27686 whole entry, looked up): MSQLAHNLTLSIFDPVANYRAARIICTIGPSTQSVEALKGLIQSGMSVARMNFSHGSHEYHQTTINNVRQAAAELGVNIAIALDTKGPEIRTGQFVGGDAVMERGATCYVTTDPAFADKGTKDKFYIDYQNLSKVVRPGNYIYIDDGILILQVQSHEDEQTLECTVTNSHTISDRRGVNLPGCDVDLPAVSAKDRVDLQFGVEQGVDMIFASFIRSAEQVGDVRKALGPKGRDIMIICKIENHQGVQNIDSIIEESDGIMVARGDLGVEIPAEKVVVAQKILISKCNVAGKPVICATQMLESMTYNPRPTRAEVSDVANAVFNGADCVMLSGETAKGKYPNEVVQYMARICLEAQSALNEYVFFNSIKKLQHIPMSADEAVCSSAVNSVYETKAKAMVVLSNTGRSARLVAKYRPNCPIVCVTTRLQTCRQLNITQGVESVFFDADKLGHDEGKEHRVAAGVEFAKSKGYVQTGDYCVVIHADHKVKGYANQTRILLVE
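Kinase-Glo luminescence read after 1 h RT reaction of 0.1 nM LmPK with 0.5 mM PEP and 0.1 mM ADP. Activity scaled between uninhibited and enzyme-free controls.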
Hits are given with their value; – = inactive; ? = inconclusive; · = no result given; [ ] = another dose, or the depositor's remark. Unless noted, calls follow the shape of the dose curve; as a rule, active = well fitted curve in the direction sought with a large enough effect; inconclusive = small, poorly fitted or top-dose-only effect, or another doubt; inactive = no such curve, though single readings can be large; an effect the other way counts as inactive or inconclusive.

SMILES	TbPYK inhibitor	Shiga toxin inh	RE007 growth inh	Giardia FBPA inh	Cycloheximide cs	LmPK inh
COC(=O)c1ccccc1NC(=O)c1ccccc1OC	–	–	?	–	–	–
CO[C@H]1COC(=O)C/C=C\[C@@H](C)[C@H](OC)COC(=O)CCC[C@@H]1C	·	·	·	–[12.9 µM]	·	·
Cc1ccc(C)c(CN2C(=O)c3ccccc3S(=O)(=O)c3ccc(C(=O)NCCC4=CCCCC4)cc32)c1	–	·	·	·	·	·
Cc1cc2c(NC(=O)Nc3ccc(C(C)(C)C)cc3)cccc2nn1	–	–	–	?	–	–
COc1ccc(NC(C)C(=O)Nc2ccc(C(C)(C)C)cc2)cc1Cl (stereo not drawn)	–	–	?	–	20	–
COc1cc(/C=N/NS(=O)(=O)c2ccc(C)cc2)ccc1OCc1cccc(C(=O)O)c1	–	183	–	–	54	–
C=C1C2CC[C@]3(CCC4[C@@]5(C)CCC[C@@]4(CN(CCO)C5)[C@@H]3C2)[C@@H]1O (stereo partly drawn)	·	·	·	–	·	·
O=C(NCCc1ccccn1)c1cc2ccccc2o1	–	84	–	–	49	–
Cc1nn(-c2ccccc2)c2[nH]c(=O)c(CNc3ccc4c(c3)OCCO4)cc12	–	113	–	–	42	–
Cc1ccc(-c2nc(-c3ccccn3)no2)cc1	?	–	16µM	–	–	2.8µM
Cc1ccnc(Nc2nc3ccccc3o2)n1	?	–	–	–	–	22µM
C/C(CC(=O)Nc1ccc(Cl)cc1Cl)=N\NC(=O)c1ccco1	–	116	–	–	37	–
O=C(Nc1cccc2cccnc12)c1ccc(Br)o1	–	–	–	–	25.5	–
CCN(CC)S(=O)(=O)c1cccc(-c2n[nH]c(=S)n2CC(C)C)c1	8.9µM	–	–	–	–	?
Fc1ccc(NC(=S)Nc2nccs2)cc1	–	75	–	?	50	–
CC(C)OCCCNC(=O)c1ccc(NC(=O)C2CCCO2)cc1 (stereo not drawn)	–	–	–	–	–	–
COc1ccc(C(=O)c2nc3c(n2O)CCCCC3)cc1	–	–	–	?	48	–
O=C(COC(=O)c1cccc(-n2cnnn2)c1)c1ccccc1	–	31	–	·	20	–
Cc1ccc(CNC(=O)c2c(-c3ccccc3F)noc2C)o1	–	·	·	·	·	·
Cc1cccc(OCC(=O)O/N=C(\N)c2ccncc2)c1	–	59	–	–	20	–
Nc1[nH]c(N=NC(=O)c2ccccc2)c2ccccc12	–	83.7	–	–	52.8	–
CCC1CCCCN1C(=O)CCCOc1ccccc1 (stereo not drawn)	?	–	–	–	44	–
CC1=C(C(=O)Nc2cccnc2)C(c2cccc(F)c2)n2nc(SCc3ccccc3F)nc2N1 (stereo not drawn)	–	·	·	·	·	·
CC(=O)c1cccc(N/C=C\C(=O)c2ccc(C)cc2)c1	–	65.4	–	–	42.2	–
Cc1noc(C)c1C(=O)N1CCC[C@@]2(CCN(c3ccccn3)C2)C1	–	·	·	–	·	·
SMILES	TbPYK inhibitor	Shiga toxin inh	RE007 growth inh	Giardia FBPA inh	Cycloheximide cs	LmPK inh
Cc1cc(-c2n[nH]c(=S)n2/N=C/c2ccc(Br)s2)n[nH]1	1.12µM	–	·	–	–	–
O=[N+]([O-])c1nn(-c2ccc3c(c2)OCCO3)n(O)c1=NC1CCCCC1	–	–	–	–	28.5	–
O=C(Nc1ccc(NC(=O)c2cc3ccccc3o2)cc1)c1ccco1	–	–	–	–	–	–
O=C(N/N=C\c1ccccc1)c1sccc1-n1cccc1	–	49.1	–	–	26.5	–
COc1ccccc1NC(=O)CC(=O)c1ccccc1	–	55	–	–	–	–
O=C(O)CCC(=O)N1CCN(c2ccccn2)CC1	–	–	–	–	–	–
Cc1cc(Nc2cc(Cl)ccc2C)n2nc(-c3ccccc3)nc2n1	–	·	·	·	·	·
O=C(NCc1ccc(Cl)cc1)C1CCCN(c2ncnc3onc(-c4ccc(F)cc4)c23)C1 (stereo not drawn)	–	·	·	·	·	·
CSc1cccc(NC(=O)c2cc3c(COC(C)=O)cnc(C)c3oc2=O)c1	–	·	·	·	·	·
COc1ccc(NC(=O)c2ccc3[nH]c(C)c(C)c3c2)c(OC)c1	–	–	–	–	–	–
CC(=O)O[C@H]1C[C@H]2CC[C@@H]3[C@@H](CC[C@]4(C)[C@H](OC(C)=O)[C@H]([N+]5(C)CCCCC5)C[C@@H]34)[C@]2(C)C[C@H]1[N+]1(C)CCCCC1	·	·	·	–	·	·
O=C(NCc1ccccc1Cl)C1CCCN(C(=O)c2cnn(-c3ccccc3)c2-n2cccc2)C1 (stereo not drawn)	–	·	·	·	·	·
CSc1ccccc1-c1nnc(-c2ccc(Cl)cc2Cl)o1	–	–	–	–	–	–
Cc1ccc(NC(=S)N2CCSC2c2cccs2)cc1 (stereo not drawn)	–	132	–	–	29	–
COc1ccc2oc(C(=O)Nc3nc4ccccc4[nH]3)c(C)c2c1	–	70	–	–	57	–
CN(c1ccc(O)cc1)S(=O)(=O)c1ccc2ccccc2c1	–	77	–	–	24	–
O=c1c(CCc2ccccc2)nc2cnc(Nc3ccccc3)nc2n1Cc1cccs1	–	·	·	–	·	·
CCc1ccc(OCC(=O)O/N=C(\N)c2ccncc2)cc1	–	76	–	·	62	–
O=C1Nc2ccccc2S/C1=C/c1cccs1	–	62	–	–	28	–
COc1ccc(-c2nnc(SCC(=O)Nc3ncc(C(F)(F)F)cc3Cl)n2CC(C)C)cc1	?	–	–	–	15	–
O=C(OCc1ccc([N+](=O)[O-])cc1)c1cc2ccccc2oc1=O	–	·	–	·	·	·
O=c1c2cc(-c3ccccc3)sc2ncn1/N=C/c1ccco1	–	–	–	–	37	–
CC(=O)N1CCN(C2=NC(=O)C(=C3CCCCC3)S2)CC1	–	19	–	–	–	–
CN(C)S(=O)(=O)Nc1ccc2c(c1)Cc1ccccc1-2	–	106.7	–	–	29.2	–
C[C@@](N)(C(=O)O)c1cccc(CC(=O)O)c1	·	·	·	–	·	·
O=C(c1ccco1)N1CCN(C(=S)Nc2cccc([N+](=O)[O-])c2)CC1	–	–	–	–	–	–
CC(C)NC(=O)c1ccc(C(C)C)cc1	–	–	–	–	18.1	–
CNC(=O)C1CCN(C(=O)N2CC(C)Oc3ccc(Cl)cc32)CC1 (stereo not drawn)	–	·	·	·	·	·
CCOc1ccc(N2C(=O)CS(=O)(=O)C23C(=O)N(Cc2cccc(Cl)c2)c2ccccc23)cc1 (stereo not drawn)	–	·	·	·	·	·
CC1=Nc2ccccc2/C1=C/c1c(O)n(C)c(=O)[nH]c1=O	–	·	–	–	–	–
